In PubChem BioAssay (EPA / NIEHS) one finds outcome and AC50 data, which are given here for 30 compounds.

“And” between values parts separate entries of the source, which are not always exact repeats. Equal entries are not always repeated. Results filed as inconclusive are left out. More than one record can exist for a structure, and the calls need not agree. The source made the active and inactive calls. How the source made its calls, unless noted: active means hit-call score of the fitted dose curve at least 0.9, where 1 is the maximum; inactive means score below 0.9.

Read-out in the first assay: Interleukin-8 (IL8), CXCL8 (gene 3576)
As to the kind of experiment: BSK_3C_IL8: BioMAP Diversity Plus: 3C Assay for Interleukin-8 (IL8) Biomarker Activity (AID 2283020). As to conditions: primary human endothelial cells (HUVEC); actives raise or lower the signal. Summed up: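 IL-8 was measured by ELISA in HUVEC cultures 24 h after chemical dosing, with gain or loss of signal fitted relative to DMSO. Parallel SRB total-protein staining tracked overt cytotoxicity.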
Regarding `NC(=O)C(F)(F)C(F)(F)C(F)(F)C(F)F`, the result was inactive.
For the compound `NC(=O)C(F)(F)C(F)(F)C(F)(F)C(F)(F)C(F)(F)C(F)(F)C(F)(F)F`, the outcome was inactive.
Consider `Cc1cnccn1`, for which the outcome was inactive.
As usually defined, the AC50 is the concentration giving half of the maximal activity seen. With `O=S(=O)(Cl)C(F)(F)C(F)(F)C(F)(F)C(F)(F)C(F)(F)C(F)(F)C(F)(F)C(F)(F)F`, the AC50 is 30 µM (active) and 35.3 µM (active).
As to `C=C(C)C(=O)OCC(F)(F)C(F)(F)C(F)(F)C(F)F`, the outcome was inactive.

Read-out in a further assay: Monokine induced gamma interferon (MIG), CXCL9 (gene 4283)
Put plainly: BSK_3C_MIG: BioMAP Diversity Plus: 3C Assay for Monokine induced gamma interferon (MIG) Biomarker Activity (AID 2283021). As to conditions: primary human endothelial cells (HUVEC); actives raise or lower the signal. The method in brief:
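ELISA measurement of MIG in human umbilical vein endothelial cells 24 h after treatment. Cytotoxicity tracked by SRB staining in parallel cultures; gain or loss of signal fitted relative to DMSO.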
In the case of `NC(=O)C(F)(F)C(F)(F)C(F)(F)C(F)F`, the outcome was inactive.
Regarding `NC(=O)C(F)(F)C(F)(F)C(F)(F)C(F)(F)C(F)(F)C(F)(F)C(F)(F)F`, the result was inactive.
Consider `Cc1cnccn1`, for which the outcome was inactive.
Regarding `O=S(=O)(Cl)C(F)(F)C(F)(F)C(F)(F)C(F)(F)C(F)(F)C(F)(F)C(F)(F)C(F)(F)F`, the result was inactive.
On to `C=C(C)C(=O)OCC(F)(F)C(F)(F)C(F)(F)C(F)F`, for which the result was inactive.

The target of another assay is human Vitamin D Receptor (VDR), VDR (gene 7421) (UniProt P11473). As to the kind of experiment: ATG_VDR_TRANS: Attagene TRANS-FACTORIAL HepG2 Assay for human Vitamin D Receptor (VDR) (AID 2283022; active means hit-call score of the fitted dose curve at least 0.9, where 1 is the maximum).
Chain of human Vitamin D Receptor (VDR), VDR (gene 7421) (P11473 whole entry, looked up): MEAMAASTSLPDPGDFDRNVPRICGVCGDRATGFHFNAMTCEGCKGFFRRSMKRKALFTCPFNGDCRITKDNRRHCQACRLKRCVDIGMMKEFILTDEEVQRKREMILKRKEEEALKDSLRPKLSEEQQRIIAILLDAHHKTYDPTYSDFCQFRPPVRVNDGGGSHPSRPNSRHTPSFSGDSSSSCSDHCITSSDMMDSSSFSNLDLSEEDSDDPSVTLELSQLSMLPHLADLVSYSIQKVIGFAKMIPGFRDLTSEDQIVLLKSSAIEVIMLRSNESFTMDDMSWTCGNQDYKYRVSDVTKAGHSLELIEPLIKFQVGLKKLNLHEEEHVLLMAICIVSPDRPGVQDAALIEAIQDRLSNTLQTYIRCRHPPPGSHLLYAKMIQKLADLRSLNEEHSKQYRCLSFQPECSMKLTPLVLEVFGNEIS
Conditions: not given
Summed up:
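HepG2 cells were transiently transfected with multiple GAL4-UAS reporter units, so signal reflects exogenous chimeric receptor-Gal4 activity. After 24 h compound exposure, reporter mRNA was measured by RT-PCR, fluorescent labelling and capillary electrophoresis, fitted for gain of signal versus DMSO.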
As to `CCCCCCCC/C=C\CCCCCCCC(=O)OCC(O)CO` (configuration not stated), the outcome was inactive.
On the same count and under the same terms, with `Brc1ccccn1` the entry was “inactive”; with `Oc1ccc2c(c1)CCC2`, “inactive”; with `CSc1ccc(O)cc1C`, “inactive”.
Still for that read-out and setting: with `C=C(C)CCCC` the entry was “inactive”; with `CC(O)C#CC(C)O` (configuration not stated), “inactive”.
`CO[Si](CCCOCC1CO1)(OC)OC` (configuration not stated): the result was inactive.
Take `CCCCCCCCCCCCCC[P+](CCCC)(CCCC)CCCC`: the compound was classed as inactive.
In the case of `Cc1ccc2c(c1)OCC(=O)CO2`, the result was inactive.
As for `Cc1ccc(O)cn1`, the outcome was inactive.
Turning to `O=C1c2ccccc2C(=O)c2c(Cl)cccc21`, the outcome was inactive.
For `Cc1cccc(C)n1`, the call was inactive.
Still for that read-out and setting: with `Nc1c(Br)cc([N+](=O)[O-])cc1Br` the entry was “inactive”.
As for `CCCCCCCCn1sc(Cl)c(Cl)c1=O`, the call was inactive.
With `CCOCOCC`, the outcome was inactive.
For `CC(C)C(=O)OCc1ccccc1`, the outcome was inactive.
`F[Si-2](F)(F)(F)(F)F`: the call was inactive.
Still for that read-out and setting: with `CCOC(OCC)OCC` the entry was “inactive”; with `OCC1CCCO1` (configuration not stated), “inactive”.
Regarding `CC(C)(C)C(=O)C1C(=O)c2ccccc2C1=O`, the outcome was inactive.
With `CN(N=O)C(=O)N[C@@H]1[C@@H](O)[C@H](O)[C@@H](CO)O[C@@H]1O`, the result was inactive.
The same measure, in the same setting: with `CC1=CCC(=O)O1` the entry was “inactive”.
For `CN1CN(C)CN(C)C1`, the compound was called inactive.
In the case of `OCCCc1cccnc1`, the result was inactive.
On the same count and under the same terms, with `CCCCOC(=O)C(C)O` (configuration not stated) the entry was “inactive”.

Read-out in a further assay: not listed separately
Put plainly: BSK_3C_SRB: Viability Assessment in the BioMAP Diversity Plus: 3C Assay (AID 2283023).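 Further: fitted both ways against DMSO so a hit may be signal rise or drop.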 As to conditions: primary human endothelial cells (HUVEC). Summed up:
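Primary human umbilical vein endothelial cells in the 3C system were read 24 h after compound dosing. Total protein was stained with 0.1% sulforhodamine B after 10% TCA fixation and read at 560 nm, with bidirectional fitting against DMSO as baseline.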
Consider `NC(=O)C(F)(F)C(F)(F)C(F)(F)C(F)F`, for which the outcome was inactive.
`NC(=O)C(F)(F)C(F)(F)C(F)(F)C(F)(F)C(F)(F)C(F)(F)C(F)(F)F`: the outcome was inactive.
Still for that read-out and setting: with `Cc1cnccn1` the entry was “inactive”.
As for `O=S(=O)(Cl)C(F)(F)C(F)(F)C(F)(F)C(F)(F)C(F)(F)C(F)(F)C(F)(F)C(F)(F)F`, the AC50 is 49.3 µM (active) and 55.6 µM (active).
With `C=C(C)C(=O)OCC(F)(F)C(F)(F)C(F)(F)C(F)F`, the outcome was inactive.

Read-out in the next assay: Matrix Metallopeptidase 1 (MMP1), MMP1 (gene 4312)
Put plainly: BSK_BE3C_MMP1: BioMAP Diversity Plus: BE3C Assay for Matrix Metallopeptidase 1 (MMP1) Biomarker Activity (AID 2283024). As to conditions: primary human bronchial epithelial cells; actives raise or lower the signal. Summed up:
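ELISA measurement of MMP-1 after 24 h compound exposure of primary human bronchial epithelial cells. Changes in either direction fitted relative to DMSO; parallel SRB staining checked overt cytotoxicity.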
In the case of `NC(=O)C(F)(F)C(F)(F)C(F)(F)C(F)F`, the result was inactive.
Turning to `NC(=O)C(F)(F)C(F)(F)C(F)(F)C(F)(F)C(F)(F)C(F)(F)C(F)(F)F`, the outcome was inactive.
`Cc1cnccn1`: the outcome was inactive.
Consider `O=S(=O)(Cl)C(F)(F)C(F)(F)C(F)(F)C(F)(F)C(F)(F)C(F)(F)C(F)(F)C(F)(F)F`, for which the AC50 was 7.12 µM (active) and 7.23 µM (active).
`C=C(C)C(=O)OCC(F)(F)C(F)(F)C(F)(F)C(F)F`: the outcome was inactive.

Read-out in another assay: Pselectin, SELP (gene 6403)
As to the kind of experiment: BSK_4H_Pselectin: BioMAP Diversity Plus: 4H Assay for Pselectin Biomarker Activity (AID 2283026). As to conditions: primary human endothelial cells (HUVEC); actives raise or lower the signal. Summed up:
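ELISA of surface P-selectin on HUVEC, 24 h after dosing, with parallel SRB staining (0.1% after 10% TCA fixation, 560 nm) for overt cytotoxicity. Activity fitted in both directions relative to DMSO.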
In the case of `NC(=O)C(F)(F)C(F)(F)C(F)(F)C(F)F`, the outcome was inactive.
Same read-out and setting: with `NC(=O)C(F)(F)C(F)(F)C(F)(F)C(F)(F)C(F)(F)C(F)(F)C(F)(F)F` the entry was “inactive”; with `Cc1cnccn1`, “inactive”.
Consider `O=S(=O)(Cl)C(F)(F)C(F)(F)C(F)(F)C(F)(F)C(F)(F)C(F)(F)C(F)(F)C(F)(F)F`, for which the result was inactive.
`C=C(C)C(=O)OCC(F)(F)C(F)(F)C(F)(F)C(F)F`: the result was inactive.

Read-out in the next assay: not listed separately
Put plainly: BSK_4H_SRB: Viability Assessment in the BioMAP Diversity Plus: 4H Assay (AID 2283027).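 Further: cells exposed to compound for 24 h before staining.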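 On AC50: curves fitted both ways versus DMSO so AC50 may be loss or gain.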 Conditions: primary human endothelial cells (HUVEC). The method in brief:
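HUVEC, 24 h post-dose; 10% TCA fix, 0.1% SRB stain, A560 nm. Total protein = overt cytotoxicity, parallel to biomarker read. Bidirectional fit vs DMSO baseline.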
In the case of `NC(=O)C(F)(F)C(F)(F)C(F)(F)C(F)F`, the result was inactive.
For `NC(=O)C(F)(F)C(F)(F)C(F)(F)C(F)(F)C(F)(F)C(F)(F)C(F)(F)F`, the result was inactive.
With `Cc1cnccn1`, the outcome was inactive.
In the case of `O=S(=O)(Cl)C(F)(F)C(F)(F)C(F)(F)C(F)(F)C(F)(F)C(F)(F)C(F)(F)C(F)(F)F`, the AC50 is 45.9 µM (active) and the result was inactive.
Consider `C=C(C)C(=O)OCC(F)(F)C(F)(F)C(F)(F)C(F)F`, for which the result was inactive.

Read-out in the next assay: not listed separately
As to the kind of experiment: BSK_BE3C_SRB: Viability Assessment in the BioMAP Diversity Plus: BE3C Assay (AID 2283028).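 On AC50: fitted both ways so AC50 may mark signal gain or loss versus DMSO.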 Conditions: primary human bronchial epithelial cells. The method in brief:
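Human primary bronchial epithelial cells were exposed to test chemicals for 24 h. Total protein in parallel cultures was then measured by staining with 0.1% sulforhodamine B after 10% TCA fixation, with absorbance read at 560 nm. Activity was fitted bidirectionally against DMSO.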
For the compound `NC(=O)C(F)(F)C(F)(F)C(F)(F)C(F)F`, the result was inactive.
The same measure, in the same setting: with `NC(=O)C(F)(F)C(F)(F)C(F)(F)C(F)(F)C(F)(F)C(F)(F)C(F)(F)F` the entry was “inactive”; with `Cc1cnccn1`, “inactive”.
Regarding `O=S(=O)(Cl)C(F)(F)C(F)(F)C(F)(F)C(F)(F)C(F)(F)C(F)(F)C(F)(F)C(F)(F)F`, the AC50 was 43.9 µM (active) and 30.7 µM (active).
Regarding `C=C(C)C(=O)OCC(F)(F)C(F)(F)C(F)(F)C(F)F`, the outcome was inactive.

Read-out in the next assay: Thrombomodulin, THBD (gene 7056)
As to the kind of experiment: BSK_3C_Thrombomodulin: BioMAP Diversity Plus: 3C Assay for Thrombomodulin Biomarker Activity (AID 2283029). As to conditions: primary human endothelial cells (HUVEC); actives raise or lower the signal. The method in brief:
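ELISA measurement of thrombomodulin on HUVEC surface 24 h after chemical dosing; activity fitted in both directions relative to DMSO vehicle.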
With `NC(=O)C(F)(F)C(F)(F)C(F)(F)C(F)F`, the outcome was inactive.
With `NC(=O)C(F)(F)C(F)(F)C(F)(F)C(F)(F)C(F)(F)C(F)(F)C(F)(F)F`, the result was inactive.
Consider `Cc1cnccn1`, for which the result was inactive.
For `O=S(=O)(Cl)C(F)(F)C(F)(F)C(F)(F)C(F)(F)C(F)(F)C(F)(F)C(F)(F)C(F)(F)F`, the half-maximal activity concentration (AC50) is 30 µM (active) and 44.8 µM (active).
`C=C(C)C(=O)OCC(F)(F)C(F)(F)C(F)(F)C(F)F`: the AC50 is 21.8 µM (active) and the result was inactive.
